Compounds without any hit were thinned out: in the full panel of roughly 83,000, 20% have a hit.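 Percent growth is the endpoint: 0 to 100 indicates growth inhibition (40 means 60% inhibition), 0 means no net growth, and negative values indicate cell death.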 Unmarked numbers belong to inactive results. The source made the active and inactive calls. Rule for the calls: active = growth percent below 10; inactive = the rest.

The subject of the assay is HL-60(TB) leukemia. Put plainly: NCI-60 one-dose screen, 48 h (100 = growth as untreated, 0 = no growth, -100 = all killed). Conditions: 10 µM unless noted.
Take `N#Cc1nc2c(S(=O)(=O)c3ccc(Cl)cc3)c(N)n(Nc3cccc(Cl)c3)c2nc1C#N`: the growth was 40.1%.
With `CCCCCCOc1ccc(/C=C/C(=O)c2ccc(B(O)O)cc2)cc1` the figure was 18.5%.
As to `CC1=C2[C@@H](CC1)[C@]1(C)O[C@@](C(C)C)(C[C@H]1OC(=O)CO)[C@H]2OC(=O)CCCc1ccccc1`, the growth was 1.28% (active).
For the compound `Cc1ccc(NC(=O)c2ccc(CN3CCN(C)CC3)cc2)cc1Nc1nc(-c2cccnc2)cs1`, the growth is 57.9%.
Consider `CCNC(=S)N(Cc1ccccc1)Cc1ccccc1`, for which the growth was 96.2%.
The value for `[N-]=[N+]=NCc1cccc(/C(O)=C/C(=O)C(=O)O)c1` was 17.3%.
With `Cn1c(O)c(N=NC(=O)c2cc(-c3ccccc3)on2)c2ccccc21`, the growth is 80.8%.
The value for `CNC(=O)c1cc(Oc2cccc3nc(NC(=O)Nc4ccc(F)cc4F)ccc23)ccn1` was 81.8%.
The value for `Nc1n[nH]c2cc(F)c([C@@H]3Nc4ccc5[nH]ncc5c4[C@H]4C5CCC(C5)[C@@H]34)cc12` (stereo not given in full) was -22.4% (active); that for `CCN1CCN(c2nc(C)cc(N(CCNc3ccnc4cc(Cl)ccc34)Cc3ccc4c(c3)OCO4)n2)CC1` was -57.7% (active).
With `COc1ccc(-c2cc(=O)c3c(OC)c4ccoc4cc3o2)cc1` the figure was 117%; with `C=CCCCCOc1ccccc1-c1cnc(OCCCCC=C)n1C`, 66.5%.
`CC(C)(C)c1ccc(C2CC(=O)C3=C(C2)Nc2ccccc2N(C(=O)c2ccccc2Cl)C3c2ccc(F)cc2)cc1` (stereo not given): the growth is -19.8% (active).
Consider `COC(=O)C1CCCN1C(=O)[C@@H]1CCCN1C(=O)[C@H](Cc1c[nH]c2ccccc12)NC(=S)Nc1cc(C(F)(F)F)cc(C(F)(F)F)c1` (stereo not given in full), for which the growth was -43.8% (active).
With `COc1ccc(OC)c(-c2cn3nc(-c4c[nH]c5ccc(Br)cc45)sc3n2)c1` the figure was 86.3%; with `C=CN(C(=O)N1CCN(c2cc3c(cc2F)c(=O)c(C(=O)O)cn3C2CC2)CC1)c1nc(-c2ccc(C)cc2)cs1`, -27.2% (active).
Take `C=C(C)[C@@H]1CC[C@]2(COC3CCCCO3)CC[C@]3(C)[C@H](CC[C@@H]4[C@@]5(C)C=C(C=O)C(=O)C(C)(C)[C@@H]5CC[C@]43C)[C@@H]12` (stereo not given in full): the growth was -25.8% (active).
As for `FC(F)(F)c1cc(CNc2nc(Cl)ncc2Br)cc(C(F)(F)F)c1`, the growth was 85.2%.
The value for `O=C(O)c1c[nH]c2ccccc2c1=O` was 91.2%; that for `Cn1cc(-c2nnc(-c3cn(C)c4ncccc34)s2)c2ccccc21` was 27.8%; that for `Cc1c(C(=N)C(C#N)C#N)c(=N)oc2c1ccc1ccccc12` was 65.2%.
With `N#CSCc1cc(Cl)c(CSC#N)cc1Cl` the figure was 22.1%; with `COc1cccc(-c2nn(-c3ccccc3)cc2-c2ccnc(NCCNS(=O)(=O)c3ccc(Cl)cc3)c2)c1`, 7.06% (active); with `Nc1ccc(F)c(Cl)c1F`, 95.6%.
The value for `CCNc1nc(C(F)(F)F)nc2c1sc(=S)n2-c1ccccc1` was 98.9%; that for `c1ccc(Nc2nc(-c3ccccn3)cs2)nc1` was 1.61% (active).
For the compound `CCN(CC)CC(O)COc1c(Br)c(Br)c(Br)c2c1OC(C)(C)C2` (stereo not given), the growth is 14%.
With `O=c1[nH]cc(Nc2cc(Cl)c3nonc3c2[N+](=O)[O-])c(=O)[nH]1` the figure was 75.8%; with `Cn1cc(-c2nnc(-c3cn(C)c4ncccc34)o2)c2ccccc21`, 12.5%; with `CCN(CCO)CCNc1ccc(C)c2sc3cc(OC)ccc3c(=O)c12`, 67.5%.
Regarding `O=C(Nc1ccc(F)cc1)c1c(NC(=O)C(F)(F)F)sc2c1CCCCC2`, the growth is 17.1%.
With `COc1ccc(/C=N\NC(=O)c2ccncc2)cc1O` the figure was 97.9%; with `NC(=S)N/N=C/c1ncccc1O`, -23.2% (active).
The value for `COC1OC(C(O)C(O)CO)C(O)C(O)C1O` (stereo not given) was 108%; that for `OCc1cnccc1NCCCCOc1ccc(Oc2ccccc2)cc1` was 22.7%; that for `COc1ccc2nc(-c3ccc(Cl)cc3)cc(-c3nnc(SC/C(=N/O)c4ccccc4)o3)c2c1` was 82%.
`COc1ccc([N+](=O)[O-])c(/C=C/C(=O)c2ccccn2)c1`: the growth was 88.9%.
With `NC(=Nc1ccccc1)SCCCCSC(N)=Nc1ccccc1` the figure was 79.5%; with `OCc1cccc2ccccc12`, 93.5%; with `COc1ccc(C(=O)C(CN(C)C)CN(C)C)cc1`, 3.54% (active).

These data come from PubChem BioAssay (NCI).
